According to PubChem BioAssay AID1159580 (chemical genetic matrix, 2015):
In all, about 5,500 compounds went through this assay and about 2,000 (36%) were called active. Not shown: some 18% with an inconclusive outcome. Cut-off read from the data, not from the text of the source: active = normalized growth mostly below about 0.91 (no sharp cut-off); inconclusive = no clear call, values can overlap the other calls; inactive = mostly above about 0.92. The list shows a part of the results.

Assay: chemical genetic growth profiling, strain panel (AID 1159580);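 note: tested at 20 µM; growth read once vehicle control cultures reached saturation at 30 °C; 1 = growth at the plate median or of vehicle wells; lower values mean less growth of the strain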
Conditions: growth OD
[1] = S. cerevisiae deletion strains, locus YDL101C, strain DUN1, stronger effect = lower value
[2] = S. cerevisiae deletion strains, locus YHR030C, strain SLT2, stronger effect = lower value

Measured: normalized growth

COc1ccc(-c2ccnc(SCC(=O)NCCSCc3ccco3)n2)cc1
inactive: S. cerevisiae deletion strains, locus YAL013W, strain DEP1, stronger effect = lower value 1.01 | S. cerevisiae deletion strains, locus YBR229C, strain ROT2, stronger effect = lower value 0.998 | S. cerevisiae deletion strains, locus YCL061C, strain MRC1, stronger effect = lower value 1.01 | [1] 1 | S. cerevisiae deletion strains, locus YDR150W, strain NUM1, stronger effect = lower value 0.991 | S. cerevisiae deletion strains, locus YEL061C, strain CIN8, stronger effect = lower value 1 | S. cerevisiae deletion strains, locus YGR078C, strain PAC10, stronger effect = lower value 1.01 | [2] 1.09 | S. cerevisiae deletion strains, locus YHR087W, strain rtc3, stronger effect = lower value 0.998 | S. cerevisiae deletion strains, locus YJL187C, strain SWE1, stronger effect = lower value 1.02 | S. cerevisiae deletion strains, locus YJR043C, strain POL32, stronger effect = lower value 1 | S. cerevisiae deletion strains, locus YJR075W, strain HOC1, stronger effect = lower value 0.991 | S. cerevisiae deletion strains, locus YLR039C, strain RIC1, stronger effect = lower value 0.999 | S. cerevisiae deletion strains, locus YLR058C, strain SHM2 (second series), stronger effect = lower value 1 | S. cerevisiae deletion strains, locus YLR085C, strain ARP6, stronger effect = lower value 0.98 | S. cerevisiae deletion strains, locus YLR262C, strain YPT6, stronger effect = lower value 1.03 | S. cerevisiae deletion strains, locus YML094W, strain GIM5, stronger effect = lower value 1 | S. cerevisiae deletion strains, locus YMR219W, strain ESC1, stronger effect = lower value 1.01 | S. cerevisiae deletion strains, locus YMR263W, strain SAP30, stronger effect = lower value 1.01 | S. cerevisiae deletion strains, locus YMR307W, strain GAS1, stronger effect = lower value 0.993 | S. cerevisiae deletion strains, locus YNL128W, strain TEP1, stronger effect = lower value 0.999 | S. cerevisiae deletion strains, locus YNL153C, strain GIM3, stronger effect = lower value 1.02 | S. cerevisiae deletion strains, locus YNL298W, strain CLA4 (second series), stronger effect = lower value 1.01 | S. cerevisiae deletion strains, locus YNL322C, strain KRE1, stronger effect = lower value 1.01 | S. cerevisiae deletion strains, locus YNR030W, strain Alg12, stronger effect = lower value 1.01 | S. cerevisiae deletion strains, locus YOL006C, strain TOP1, stronger effect = lower value 1.03 | S. cerevisiae deletion strains, locus YPL055C, strain LGE1, stronger effect = lower value 1.02 | S. cerevisiae deletion strains, locus YPL241C, strain CIN2, stronger effect = lower value 1.01 | S. cerevisiae deletion strains, locus YPR135W, strain CTF4, stronger effect = lower value 1.03 | S. cerevisiae strains, strain wild type, stronger effect = lower value 1

O=C(NCCSCc1cccc(C(F)(F)F)c1)c1ccc(Cl)cc1
active: [2] 0.614 | S. cerevisiae deletion strains, locus YLR113W, strain HOG1, stronger effect = lower value 0.736 | S. cerevisiae deletion strains, locus YPL256C, strain CLN2, stronger effect = lower value 0.797
inactive: S. cerevisiae deletion strains, locus YAR019C, strain CDC15, stronger effect = lower value 0.968 | S. cerevisiae deletion strains, locus YBL105C, strain PKC1, stronger effect = lower value 0.965 | S. cerevisiae deletion strains, locus YBR135W, strain CKS1, stronger effect = lower value 0.953 | S. cerevisiae deletion strains, locus YBR136W, strain MEC1, stronger effect = lower value 0.979 | S. cerevisiae deletion strains, locus YBR160W, strain CDC28, stronger effect = lower value 0.964 | S. cerevisiae deletion strains, locus YDL017W, strain CDC7, stronger effect = lower value 0.971 | S. cerevisiae deletion strains, locus YDL028C, strain MPS1, stronger effect = lower value 0.947 | [1] 0.975 | S. cerevisiae deletion strains, locus YDL108W, strain KIN28, stronger effect = lower value 0.961 | S. cerevisiae deletion strains, locus YDL132W, strain cdc53, stronger effect = lower value 0.96 | S. cerevisiae deletion strains, locus YDL214C, strain PRR2, stronger effect = lower value 0.891 | S. cerevisiae deletion strains, locus YDR052C, strain DBF4, stronger effect = lower value 0.982 | S. cerevisiae deletion strains, locus YDR054C, strain cdc34, stronger effect = lower value 0.955 | S. cerevisiae deletion strains, locus YDR226W, strain ADK1, stronger effect = lower value 0.973 | S. cerevisiae deletion strains, locus YDR477W, strain SNF1, stronger effect = lower value 0.894 | S. cerevisiae deletion strains, locus YER123W, strain YCK3, stronger effect = lower value 0.851 | S. cerevisiae deletion strains, locus YER133W, strain GLC7, stronger effect = lower value 0.916 | S. cerevisiae deletion strains, locus YFL009W, strain cdc4, stronger effect = lower value 0.961 | S. cerevisiae deletion strains, locus YFL029C, strain CAK1, stronger effect = lower value 0.965 | S. cerevisiae deletion strains, locus YFR003C, strain YPI1, stronger effect = lower value 0.964 | S. cerevisiae deletion strains, locus YFR019W, strain FAB1, stronger effect = lower value 0.964 | S. cerevisiae deletion strains, locus YFR028C, strain CDC14, stronger effect = lower value 0.965 | S. cerevisiae deletion strains, locus YGR040W, strain KSS1, stronger effect = lower value 0.905 | S. cerevisiae deletion strains, locus YGR052W, strain FMP48, stronger effect = lower value 0.826 | S. cerevisiae deletion strains, locus YGR092W, strain DBF2, stronger effect = lower value 0.733 | S. cerevisiae deletion strains, locus YHR079C, strain IRE1, stronger effect = lower value 0.72 | S. cerevisiae deletion strains, locus YHR082C, strain KSP1, stronger effect = lower value 0.871 | S. cerevisiae deletion strains, locus YHR205W, strain SCH9, stronger effect = lower value 0.738 | S. cerevisiae deletion strains, locus YIL147C, strain SLN1, stronger effect = lower value 0.97 | S. cerevisiae deletion strains, locus YJL095W, strain BCK1, stronger effect = lower value 0.743 | S. cerevisiae deletion strains, locus YJL128C, strain PBS2, stronger effect = lower value 0.887 | S. cerevisiae deletion strains, locus YJL157C, strain FAR1, stronger effect = lower value 0.918 | S. cerevisiae deletion strains, locus YJR016C, strain ILV3, stronger effect = lower value 0.959 | S. cerevisiae deletion strains, locus YJR066W, strain TOR1 (second series), stronger effect = lower value 0.897 | S. cerevisiae deletion strains, locus YJR066W, strain TOR1, stronger effect = lower value 0.769 | S. cerevisiae deletion strains, locus YKL048C, strain ELM1, stronger effect = lower value 0.963 | S. cerevisiae deletion strains, locus YKL067W, strain YNK1, stronger effect = lower value 0.864 | S. cerevisiae deletion strains, locus YKL101W, strain HSL1, stronger effect = lower value 0.917 | S. cerevisiae deletion strains, locus YKL193C, strain SDS22, stronger effect = lower value 0.962 | S. cerevisiae deletion strains, locus YKL203C, strain TOR2, stronger effect = lower value 0.988 | S. cerevisiae deletion strains, locus YLR133W, strain CKI1, stronger effect = lower value 0.902 | S. cerevisiae deletion strains, locus YLR403W, strain SFP1, stronger effect = lower value 0.896 | S. cerevisiae deletion strains, locus YML070W, strain DAK1, stronger effect = lower value 0.903 | S. cerevisiae deletion strains, locus YMR001C, strain CDC5, stronger effect = lower value 0.963 | S. cerevisiae deletion strains, locus YMR205C, strain PFK2 (second series), stronger effect = lower value 0.885 | S. cerevisiae deletion strains, locus YMR277W, strain FCP1, stronger effect = lower value 0.951 | S. cerevisiae deletion strains, locus YNL006W, strain LST8, stronger effect = lower value 0.967 | S. cerevisiae deletion strains, locus YNL020C, strain ARK1, stronger effect = lower value 0.896 | S. cerevisiae deletion strains, locus YNL161W, strain CBK1, stronger effect = lower value 0.973 | S. cerevisiae deletion strains, locus YNL183C, strain NPR1, stronger effect = lower value 0.819 | S. cerevisiae deletion strains, locus YNL207W, strain RIO2, stronger effect = lower value 0.969 | S. cerevisiae deletion strains, locus YNL222W, strain SSU72, stronger effect = lower value 0.965 | S. cerevisiae deletion strains, locus YNL307C, strain MCK1 (second series), stronger effect = lower value 0.86 | S. cerevisiae deletion strains, locus YOL078W, strain AVO1, stronger effect = lower value 0.963 | S. cerevisiae deletion strains, locus YOL136C, strain PFK27, stronger effect = lower value 0.896 | S. cerevisiae deletion strains, locus YOR061W, strain CKA2, stronger effect = lower value 0.849 | S. cerevisiae deletion strains, locus YOR119C, strain RIO1, stronger effect = lower value 0.916 | S. cerevisiae deletion strains, locus YOR231W, strain MKK1, stronger effect = lower value 0.764 | S. cerevisiae deletion strains, locus YOR329C, strain SCD5, stronger effect = lower value 0.965 | S. cerevisiae deletion strains, locus YPL031C, strain PHO85, stronger effect = lower value 0.892 | S. cerevisiae deletion strains, locus YPL153C, strain RAD53, stronger effect = lower value 0.892 | S. cerevisiae deletion strains, locus YPL204W, strain HRR25, stronger effect = lower value 0.886 | S. cerevisiae deletion strains, locus YPL209C, strain IPL1, stronger effect = lower value 0.968 | S. cerevisiae deletion strains, locus YPR025C, strain CCL1, stronger effect = lower value 0.957 | S. cerevisiae deletion strains, locus YPR106W, strain ISR1, stronger effect = lower value 0.947 | S. cerevisiae deletion strains, locus YPR111W, strain DBF20, stronger effect = lower value 0.93 | S. cerevisiae deletion strains, strain NNK1, stronger effect = lower value 0.954 | S. cerevisiae deletion strains, strain TSCII, stronger effect = lower value 0.959
